A selection: hits, their analogues and other compounds. The true share with any hit is near 11%.
IMPase inh: qHTS Assay for Identifying the Cell-Membrane Permeable IMPase Inhibitors; Inositol monophosphatase 1 (Rattus norvegicus), P97697; CHO-M1 cells, IP1 accumulation, HTRF TR-FRET ratio; inhibition (IP1 accumulation), % at 46.1 µM; 120,000 tested, under 10 active; active means well fitted curve in the direction sought with a large enough effect in the signal ratio, not every such curve was filed as active; inconclusive means small, poorly fitted or top-dose-only effect, or a change in a side signal; inactive means no such curve, though single readings can be large or run the other way; the % refers to the signal ratio;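 further: cells stimulated with carbachol in lithium chloride buffer; plate controls were DMSO basal wells for no effect and reference inhibitor wells for full effect; higher means more IMPase inhibition seen as more IP1 and lower FRET ratio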
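Elevated IP1 in lysates lowers TR-FRET signal (665/620 ratio and 620 channel reported). Cells were CHO-M1, given carbachol (50 uM as added) plus 50mM LiCl, pH 7.4, 30 min, 37C; compounds titrated up to 46 uM; AC50 by Hill equation.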
ALDH1A1 block: qHTS Assay for Inhibitors of Aldehyde Dehydrogenase 1 (ALDH1A1); Aldehyde dehydrogenase 1A1 (Homo sapiens), P00352; AID 1030, 2008; Potency, µM (series often up to 75.3 µM), without a hit: at the top dose activity, negative = inhibition, actives largely listed as inhibitors; 7.3% of 220,000 active; Purified ALDH1A1, NADH fluorescence, propionaldehyde substrate; active means well fitted inhibition curve with a large enough effect, not every such curve was filed as active; inconclusive means small, poorly fitted or top-dose-only effect, or another doubt; inactive means no such curve, though single readings can be large or run the other way;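 further: potency means the concentration at half of the fitted maximal effect; plate controls were no enzyme wells and a reference inhibitor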
HPGD block: qHTS Assay for Inhibitors of HPGD (15-Hydroxyprostaglandin Dehydrogenase). 15-hydroxyprostaglandin dehydrogenase [NAD(+)] (Homo sapiens), P15428. purified HPGD, NADH fluorescence kinetic, PGE2 substrate. Potency, µM, without a hit: top-dose activity change, negative = inhibition, most hits filed as inhibitors. 4.3% of 150,000 active. AID 894, 2007; active means well fitted inhibition curve with a large enough effect, not every such curve was filed as active; inconclusive means small, poorly fitted or top-dose-only effect, or another doubt; inactive means no such curve, though single readings can be large or run the other way; further: potency means the concentration at half of the fitted maximal effect
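20 nM HPGD preincubated 15 min at room temperature with compound in 50 mM Tris-HCl pH 8, 0.01% Tween 20. Started with 1 mM NAD+ and 30 uM prostaglandin E2; NADH fluorescence (360/450 nm) read 5 times over 30-s intervals, last minus first.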
ALOX12 inhib: qHTS Assay for Inhibitors of 12-hLO (12-human lipoxygenase) | Potency, µM (highest dose often 57.1 µM), for inactives: at the top dose activity change, negative = inhibition, hits mostly inhibitors | Polyunsaturated fatty acid lipoxygenase ALOX12 (Homo sapiens), P18054 | purified 12-hLO, xylenol orange hydroperoxide absorbance | 0.12% of 150,000 active; further: potency means the concentration at half of the fitted maximal effect; nearly all actives have a fitted effect of over 55% in size
Target sequence (P18054 whole entry, looked up): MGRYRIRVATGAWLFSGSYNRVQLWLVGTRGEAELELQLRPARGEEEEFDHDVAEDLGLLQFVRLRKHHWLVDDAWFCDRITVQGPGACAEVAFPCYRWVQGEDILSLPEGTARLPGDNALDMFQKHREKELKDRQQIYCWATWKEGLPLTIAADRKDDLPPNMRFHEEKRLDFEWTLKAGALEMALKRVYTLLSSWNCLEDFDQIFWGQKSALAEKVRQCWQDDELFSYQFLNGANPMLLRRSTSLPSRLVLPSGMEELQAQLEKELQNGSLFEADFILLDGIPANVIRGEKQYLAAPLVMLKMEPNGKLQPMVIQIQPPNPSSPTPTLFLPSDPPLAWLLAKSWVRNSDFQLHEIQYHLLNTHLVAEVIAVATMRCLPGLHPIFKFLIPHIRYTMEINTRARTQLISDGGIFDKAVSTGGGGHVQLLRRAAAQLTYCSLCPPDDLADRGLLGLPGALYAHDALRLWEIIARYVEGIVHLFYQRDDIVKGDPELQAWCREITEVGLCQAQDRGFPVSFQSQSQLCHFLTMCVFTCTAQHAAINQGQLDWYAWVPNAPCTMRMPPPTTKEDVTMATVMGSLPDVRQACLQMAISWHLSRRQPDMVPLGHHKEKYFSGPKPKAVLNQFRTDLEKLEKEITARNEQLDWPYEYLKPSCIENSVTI
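Purified human 12hLO (150 nM), preincubated 15 min with compound, then 40 uM arachidonic acid for 30 min, room temperature, Hepes pH 7.0 with 0.01% Triton X-100. Hydroperoxide detected by ferrous iron/xylenol orange; 573/405 nm absorbance ratio gives reaction progress.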
PNC inhibitor: High Content Assay for Compounds that inhibit the Assembly of the Perinucleolar Compartment | PC3M PTB-GFP, PNC prevalence imaging, 16 h; stronger effect = lower value | 3.1% of 140,000 active | activity change (PNC), negative = inhibition, % at 10 µM;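 active means readout at or below -70, meaning at least 70% loss of cells showing the perinucleolar compartment, a nuclear body marking cancer cells; inconclusive means readout between -30 and a set limit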;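 further: plate controls were DMSO wells for no effect and camptothecin positive control wells for full effect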
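Compounds are pinned in duplicate onto adhered PC3M cells stably expressing GFP-tagged PTB and incubated 16 h at 37 C. Cells are then fixed, nuclei stained with Hoechst, and PNC-positive cells counted.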
IMPase Li inh: qHTS Assay for Identifying the Cell-Membrane Permeable IMPase Inhibitors: Potentiation with Lithium; CHO-M1 cells, IP1 TR-FRET (IP-One), carbachol + lithium; Potency, µM (doses to about 59.4 µM), without a hit: at the highest dose activity, negative = IMPase inhibition, actives largely listed as inhibitors; 0.35% of 210,000 active; AID 1457, 2008;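 further: IP1 builds up when IMPase is blocked and the TR-FRET signal falls; potency means the concentration at half of the fitted maximal effect; plate controls were basal vehicle for no effect and high inhibitor control for full effect; nearly all actives have a fitted effect of over 50% in size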
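CHO cells stably expressing M1 receptor (2000/well, cultured 16–30 h) treated 30 min at 37C with compound plus low lithium. Cytosolic IP1 by TR-FRET (665/620 ratio and 620 channel) after 10 min lysis; AC50 by Hill fit.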
Starred values were filed as active, the others as inactive; ? = inconclusive; · = not tested or not shown; [ ] = another dose, or the depositor's remark. Unless noted, the call rests on the fitted dose curve; in most records, active means well fitted curve in the direction sought with a large enough effect; inconclusive means small, poorly fitted or top-dose-only effect, or another doubt; inactive means no such curve, though single readings can be large; an effect the other way counts as inactive or inconclusive. Unless noted, on the % scale 0 is the no-effect control and ±100 the full control effect.

SMILES	IMPase inh	ALDH1A1 block	HPGD block	ALOX12 inhib	PNC inhibitor	IMPase Li inh
CC(=O)Nc1sc(N/N=C\c2ccco2)nc1-c1cccs1	16.7	17.8µM*	31.6µM*	-14.6%	?	20.9%
CNCC(O)c1cccc(O)c1 (stereo not drawn)	·	7.3%	-12.5%	-0.3%	·	0.4%
NCCC(O)(P(=O)(O)O)P(=O)(O)O	·	-5.2%	-9.6%	3.5%[0.00818 µM]	·	3.7%
CCN(CC)c1ccc(O)c(C=Nc2ccc(C)c(C)c2)c1	·	?	·	·	·	2.0%
COc1ccc(CNn2c(-c3cccs3)nc3ccccc3c2=O)cc1OC	·	25.1µM*	·	·	·	8.7%
O=C(CN1C(=O)C2C3C=CC(C3)C2C1=O)N1CC(=O)N(CCc2ccccc2)C(=O)C1 (stereo not drawn)	8.9	28.2µM*	-4.2%	-4.4%	-5.6	1.2%
Cc1cccnc1Sc1c([N+](=O)[O-])ncn1C	-5.0	15.8µM*	-7.9%	-2.2%	38.2	-0.5%[38.3 µM]
COC(=O)c1cc(S(=O)(=O)Nc2cc(S(=O)(=O)N(C)C)ccc2C)oc1C	·	-8.9%	·	·	·	·
COc1cc(OC)cc(C(=O)NC(=S)Nc2ccc3c4c(cccc24)CC3)c1	-2.4	7.94µM*	-12.6%	1.2%	33.2	-2.7%
Cc1ccc(NC(=S)/C(=C(\[O-])c2ccc(Cl)s2)[n+]2cccc(CO)c2)cc1C	·	14.1µM*	·	·	·	1.7%
CCCC(=O)N(c1ccc2oc3c(c2c1)CCCC3)S(=O)(=O)c1ccc(CC)cc1	2.9	·	·	·	·	·
N#CC12CCCCC1CC1CCCCC1(C#N)N2Cc1cccnc1 (stereo not drawn)	3.2	5.3%	-5.9%	-3.5%	-86.6*	-0.5%[38.3 µM]
CCOC(=O)C(CC)Sc1ncnc2sc3c(c12)CCCC3 (stereo not drawn)	2.3	·	·	·	·	·
Cc1ccc(NCCC(=O)c2cccs2)cc1	·	0.891µM*	·	·	·	4.4%
Cn1c(=O)c2c(nc(CN3CCN(C(=O)c4ccco4)CC3)n2CCCc2ccccc2)n(C)c1=O	-4.3	1.26µM*	-1.0%	8.1%	28.9	4.0%[38.3 µM]
CN1C2CCC1/C(=C\c1ccc(F)cc1)C(=O)/C2=C/c1ccc(F)cc1	-1.5	-1.3%	-3.7%	-3.5%	-0.4	13.7%
O=C(Cn1cnc2c(nnn2Cc2ccccc2)c1=O)N1CCN(c2ccccc2)CC1	3.4	-1.9%	-13.2%	-4.2%	?	26.9%[38.3 µM]
CC(=O)O[C@]1(C(C)=O)CC[C@H]2C3C=C(Cl)C4=CC(=O)[C@@H]5C[C@H]5[C@]4(C)C3CC[C@@]21C (stereo partly drawn)	·	3.0%	4.4%	·	·	9.7%
CC1(c2ccccc2)NC(=O)N(CC(=O)NC(=O)NC2CCCC2)C1=O (stereo not drawn)	5.5	12.6µM*	-10.4%	4.2%	30.9	6.1%[38.3 µM]
O=C(O)C1CC=CCC1C(=O)Nc1ccc2c(c1)OCCO2 (stereo not drawn)	12.3	?	-8.6%	8.7%	-118.8*	10.0%
COc1cc(NC(=O)c2nc3cc(C)c(C)cc3n(C)c2=O)cc(OC)c1OC	-5.0	·	·	·	·	·
Cc1noc(C)c1C(=O)N1CCN(Cc2ccccc2)CC1	1.0	-1.7%	-5.8%	-1.0%	-8.7	22.9%[38.3 µM]
Clc1ccccc1-c1ccc2ncnc(N3CCNCC3)c2c1	·	10.5%	·	·	·	7.4%
CCOC(=O)Cn1nnnc1C(C(C)C)N(Cc1cc2c(C)cc(C)cc2[nH]c1=O)C1CCCC1 (stereo not drawn)	-11.6	3.55µM*	-23.8%	-0.7%	151.1	15.3%
O=C1c2ccccc2[C@@H]([C@@H]2c3ccccc3C(=O)c3cc(Br)ccc32)c2ccc(Br)cc21	·	-10.5%[13.5 µM]	-8.5%	2.4%[11.4 µM]	·	8.0%

Source: PubChem
